In PubChem BioAssay (NCI):
Compounds without any hit were thinned out: in the full panel of roughly 79,000, 15% have a hit. Values without a mark were called inactive. The source made the active and inactive calls. Cut-off read from the data, not from the text of the source: active = growth inhibition above about 70%; inactive = the rest.

Tests used:
[1] = NCI Yeast Anticancer Drug Screen. Data for the rad50 strain (AID 155);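 note: 0% = growth of vehicle-only cultures of the same strain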; details: S. cerevisiae rad50 strain growth inhibition; at 50.0 µM; active compounds read high
In short: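 Genetically altered yeast (DNA repair pathway); compound treatment; growth inhibition vs vehicle ctrl.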

[2] = NCI Yeast Anticancer Drug Screen. Data for the mec2-1 strain (AID 157); details: S. cerevisiae mec2-1 strain, at 50.0 µM, active compounds read high
In short: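 Using mec2-1 yeast: add compound, measure growth, express inhibition versus vehicle-treated cultures.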

[3] = NCI Yeast Anticancer Drug Screen. Data for the sgs1 mgt1 strain (AID 161);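 note: 0% = growth of cultures given vehicle only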; details: S. cerevisiae sgs1 mgt1 strain, at 50.0 µM, active compounds read high
In short: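 Growth of a repair-deficient yeast mutant was monitored after compound treatment and expressed as inhibition relative to vehicle-treated cultures.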

[4] = NCI Yeast Anticancer Drug Screen. Data for the cln2 rad14 strain (AID 165);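 note: 0% = growth equal to vehicle treated cultures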; details: S. cerevisiae cln2 rad14 strain, at 50.0 µM, active compounds read high
In short: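 Yeast strain cln2 rad14, bearing defects in cell cycle control and DNA repair, serves as the test system; values reflect growth inhibition compared with vehicle.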

[5] = NCI Yeast Anticancer Drug Screen. Data for the bub3 strain (AID 167); details: S. cerevisiae bub3 mutant strain, at 50.0 µM, active compounds read high
In short: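 Yeast carrying a defined mutation is treated with each compound, and growth is compared with that of vehicle-exposed cells to give inhibition.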

[6] = NCI Yeast Anticancer Drug Screen. Data for the mlh1 rad18 strain (AID 175); details: S. cerevisiae mlh1 rad18 strain growth inhibition; at 50.0 µM; active compounds read high
In short: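 Steps: expose repair-defective yeast to compound; measure growth; express inhibition against vehicle-treated controls.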

Structure (SMILES)	growth inhibition [1]	growth inhibition [2]	growth inhibition [3]	growth inhibition [4]	growth inhibition [5]	growth inhibition [6]
N#C/C(=C\NC(N)=S)C(=O)c1ccc2ccccc2c1	-14.3%	-20.9%	-25.9%	27.5%	0.8%	-11.1%
COC(=O)N/N=C/c1ccc(NC(C)=O)cc1	7.8%	0%	-13.8%	-75.6%	-4.95%	-5%
COC(=O)/C=C/C=C/C(=O)OC	-4.85%	-1.7%	-2.6%	-41.9%	-30.1%	3.85%
CC(C)=CCC1=C(OC2OC(CO)C(O)C(O)C2O)C(=O)c2ccccc2C1=O (stereo unspecified)	15.2%	15.6%	11.2%	6.95%	6.55%	5.5%
Nc1ccc(S(=O)c2ccc(N)cc2)cc1	27.9%	-14.1%	8.25%	20.8%	18.6%	33.1%
O=C1CCCc2ccc([N+](=O)[O-])cc21	-3.35%	-54.7%	-17.2%	18.6%	-11.8%	23.1%
Cc1nc2ccc(Cl)cc2c(-n2ccnc2)c1CCn1ccnc1	-11.6%	-4.6%	-3.55%	-0.5%	9.25%	-3.7%
Oc1ccc(N2CCOCC2)cc1	0.45%	16.8%	3.05%	-32%	25.6%	8.5%
COc1cccc2c1C(=O)c1c(OC)c(CBr)cc(OC)c1C2=O	37.6%	9.55%	15.9%	-36.6%	-7.85%	15.5%
O=C(/C=C\c1cccc2ccccc12)c1cccc2ccccc12	35.5%	12.8%	0.55%	-4.75%	23.1%	34.4%
O=S1CCS(=O)CCS(=O)CC1 (stereo unspecified)	-17.1%	-2.3%	-0.6%	-18.6%	-0.4%	-9.7%
C=CCOC(=O)C(C)(C)OC(C)=O	13.9%	5.9%	10.8%	3.15%	2%	-1.85%
O=C1CN(C(=O)Nc2ccccc2)c2ccccc2N1	26.6%	-25.5%	-8.3%	4.55%	7%	-5.5%
O=C(/C=C/c1ccc(O)c(O)c1)OC1CC(O)(C(=O)O)CC(O)C1O (stereo unspecified)	4.75%	5.9%	7.85%	11.4%	-2.75%	17.7%
NCc1ccc(C(=O)O)cc1	-30.2%	-8.9%	-28%	-68.7%	-13%	-14.6%
Cc1[nH]c2ccccc2c(=O)c1-c1ccccc1	-12.2%	-14.2%	-5.25%	-38%	0.35%	-35.8%
CC(=O)CC(SCCSCCSC(CC(C)=O)c1ccccc1)c1ccccc1 (stereo unspecified)	6.9%	-3.65%	5.05%	17.1%	3.95%	14.7%
CCC(SC(CC)(CC(C)C)C(N)=O)C(N)=O (stereo unspecified)	4.1%	-5.65%	15.8%	-53%	6.9%	-14.4%

Structure (SMILES)	growth inhibition [1]	growth inhibition [2]	growth inhibition [3]	growth inhibition [4]	growth inhibition [5]	growth inhibition [6]
N#CC1(C#N)C(c2ccccc2)C1(C#N)C(N)=O (stereo unspecified)	-13.2%	11.4%	-22.9%	-20.6%	-6.7%	-27.5%
CCOC(=O)/C(C(C)=O)=C1\C(=O)c2ccccc2-c2ccccc21	21.6%	3.5%	2.8%	-19.2%	12.9%	12.5%
Cc1cnc(Cl)[nH]1 (tested in a mixture with another compound)	2.7%	1.55%	2.15%	-47.5%	14.8%	-5.5%
S=C(S)N1CCN(c2cccc(Cl)c2)CC1	40.2%	16.1%	58.5%	44.7%	47.1%	70.5% (active)
Cc1cccc(C)c1NC(=O)OC(C)C	4.8%	5.65%	-28.3%	-32.5%	11.8%	-12.7%
NC1=NS(=O)(=O)Nc2nc(-c3ccc([N+](=O)[O-])o3)[nH]c21	50.5%	-8.6%	26.1%	23.2%	-2.7%	50.5%
CCc1cc2c(oc3cc(C)ccc32)c(=O)n1C	-12.4%	-7.7%	-13.8%	13.5%	-14.2%	-8.75%
C[N+]1(C)CCOC(O)(c2ccccc2)C1 (stereo unspecified)	-29.6%	-34%	-27.4%	-2.85%	-59.1%	-18.6%
CN(C)c1ccc(Cc2ccc(N(C)C)cc2)cc1	-4.1%	-6.3%	-16.9%	-23.6%	10.4%	7%
CCCNC(=O)N(CCC)S(=O)(=O)c1ccc(Cl)cc1	-6.85%	8.45%	12.3%	24.6%	22.7%	25.6%
O=C(O)c1cc(Cl)ccc1-c1ccc(Cl)cc1C(=O)Nc1ccc2c(c1)Cc1cc(Cl)cc(Cl)c1-2	96.2% (active)	97.5% (active)	97.8% (active)	97.2% (active)	95.6% (active)	97.3% (active)
COc1cc2c(cc1O)C1CC(CC3CCCCN31)OC(=O)/C=C\c1ccc(O)c-2c1 (stereo unspecified)	-28.1%	-48.3%	-31.2%	20.8%	-43.9%	-54.2%
COc1ccc2c(c1)OCCN(C)OC2c1cccc(Cl)c1 (stereo unspecified)	-4.55%	-6.45%	-7.15%	-5.15%	9.4%	6.7%
Cc1ccc(C2CC(c3ccc([N+](=O)[O-])cc3)=Nc3ccccc3S2)cc1 (stereo unspecified)	6.4%	-1.75%	15.1%	14.7%	20.5%	8.6%
Clc1ccc(NC2=NCCN=C(Nc3ccc(Cl)c(Cl)c3)SS2)cc1Cl	-26.9%	-21.4%	-14.7%	-14.1%	-28.1%	-33.6%
CC[P+](C)(Cc1ccccc1)c1ccccc1 (stereo unspecified)	-0.75%	1.6%	22.1%	-3.25%	9.45%	21.3%
COc1ccc(N2C(=O)C3c4[nH]c5ccc(C)cc5c4C4CCC(C)CC4C3C2=O)cc1 (stereo unspecified)	-24.2%	-0.6%	1.65%	-6.9%	-13.3%	-4.55%
Cc1ccc(C(=O)CC2(O)C(=O)Nc3ccccc32)cc1 (stereo unspecified)	25.4%	17.4%	22.4%	16.9%	14.3%	20.9%
